# From article PMC8384837, “Expanding the binding specificity for RNA recognition by a PUF domain”
# Tests used:
# Assay in all cases: yeast three-hybrid, YBZ-1, SC-Leu-His + 0.5 mM 3-AT, 4 days
# Conditions in all cases: tags: N-Gal4 AD-HA kept; label: inside an RPR1-promoter hybrid RNA with tandem MS2 sites; ssRNA
# PUM1 PUF domain R3-VWG = PUM1 PUF domain R3-VWG (Homo sapiens, UniProt Q14671 828-1176, C935V;R936W;Q939G)
# In short: (§1)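 Repeat regions from input (SC-Leu) and selection (SC-Leu-His + 0.5 mM 3-AT) plates were PCR-amplified and Illumina-sequenced after four days of growth. The cells were strain YBZ-1 with a LexA–MS2 coat fusion and a HIS3 reporter, co-expressing Pumilio-1 PUF domain libraries and matching RNA elements from a centromeric plasmid. The interaction score is the log change in variant frequency from input to selection, taken in log2 with a pseudocount of 1 for absent variants.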
# PUM1 PUF domain R5-GRY = PUM1 PUF domain R5-GRY (Homo sapiens, UniProt Q14671 828-1176, C1007G;Q1011Y)
# In short: as §1
# PUM1 PUF domain R5-RYE = PUM1 PUF domain R5-RYE (Homo sapiens, UniProt Q14671 828-1176, C1007R;R1008Y;Q1011E)
# In short: as §1
# PUM1 PUF domain R5-SKC = PUM1 PUF domain R5-SKC (Homo sapiens, UniProt Q14671 828-1176, C1007S;R1008K;Q1011C)
# In short: as §1
# PUM1 PUF domain R5-FRK = PUM1 PUF domain R5-FRK (Homo sapiens, UniProt Q14671 828-1176, C1007F;Q1011K)
# In short: as §1
# PUM1 PUF domain R8-VFK = PUM1 PUF domain R8-VFK (Homo sapiens, UniProt Q14671 828-1176, N1122V;Y1123F;Q1126K)
# In short: as §1
# PUM1 PUF domain R4-TPV = PUM1 PUF domain R4-TPV (Homo sapiens, UniProt Q14671 828-1176, N971T;H972P;Q975V)
# In short: as §1
# PUM1 PUF domain R6-NRS = target: T1, PUM1 PUF domain R6-NRS (Homo sapiens, UniProt Q14671 828-1176, Y1044R;Q1047S)
# T1 sequence: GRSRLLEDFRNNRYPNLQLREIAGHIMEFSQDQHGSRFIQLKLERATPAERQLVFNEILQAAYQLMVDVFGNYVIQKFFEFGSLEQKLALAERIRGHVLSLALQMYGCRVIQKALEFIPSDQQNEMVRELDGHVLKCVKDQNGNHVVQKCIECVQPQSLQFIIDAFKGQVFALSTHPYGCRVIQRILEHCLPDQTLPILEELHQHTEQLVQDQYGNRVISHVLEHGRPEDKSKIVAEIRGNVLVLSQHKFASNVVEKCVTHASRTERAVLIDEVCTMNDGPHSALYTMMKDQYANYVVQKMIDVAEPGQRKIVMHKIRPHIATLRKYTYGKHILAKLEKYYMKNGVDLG
# In short: as §1
# PUM1 PUF domain R4-RIY = PUM1 PUF domain R4-RIY (Homo sapiens, UniProt Q14671 828-1176, N971R;H972I;Q975Y)
# In short: as §1
# PUM1 PUF domain R4-GPY = PUM1 PUF domain R4-GPY (Homo sapiens, UniProt Q14671 828-1176, N971G;H972P;Q975Y)
# In short: as §1
sequence,measurement,setting,value
GGCUAGAACUAGUGGAUCCCCCGGCGCCCGGCGGCUCGAGCCCGGGUAAGUGUAAGUAGUCUGCAUGCCGCCGGGCGCCAUGCCUGCAGGUCGACUCUAGAAAACAUG,binding signal,PUM1 PUF domain R3-VWG,1.81 log2 enrichment (interaction score)
GGCUAGAACUAGUGGAUCCCCCGGCGCCCGGCGGCUCGAGCCCGGGUAAGUGUUAAUAGUCUGCAUGCCGCCGGGCGCCAUGCCUGCAGGUCGACUCUAGAAAACAUG,binding signal,PUM1 PUF domain R5-GRY,3.13 log2 enrichment (interaction score)
same,binding signal,PUM1 PUF domain R5-RYE,4.59 log2 enrichment (interaction score)
same,binding signal,PUM1 PUF domain R5-SKC,3.5 log2 enrichment (interaction score)
same,binding signal,PUM1 PUF domain R5-FRK,3.62 log2 enrichment (interaction score)
GGCUAGAACUAGUGGAUCCCCCGGCGCCCGGCGGCUCGAGCCCGGGUAAGUGUAAUUAGUCUGCAUGCCGCCGGGCGCCAUGCCUGCAGGUCGACUCUAGAAAACAUG,binding signal,PUM1 PUF domain R3-VWG,2.33 log2 enrichment (interaction score)
GGCUAGAACUAGUGGAUCCCCCGGCGCCCGGCGGCUCGAGCCCGGGUAAGCGUAAAUAGUCUGCAUGCCGCCGGGCGCCAUGCCUGCAGGUCGACUCUAGAAAACAUG,binding signal,PUM1 PUF domain R8-VFK,4.7 log2 enrichment (interaction score)
GGCUAGAACUAGUGGAUCCCCCGGCGCCCGGCGGCUCGAGCCCGGGUAAGUGUAUAUAGUCUGCAUGCCGCCGGGCGCCAUGCCUGCAGGUCGACUCUAGAAAACAUG,binding signal,PUM1 PUF domain R4-TPV,2.96 log2 enrichment (interaction score)
GGCUAGAACUAGUGGAUCCCCCGGCGCCCGGCGGCUCGAGCCCGGGUAAGUGUAAAUAGUCUGCAUGCCGCCGGGCGCCAUGCCUGCAGGUCGACUCUAGAAAACAUG,binding signal,PUM1 PUF domain R5-GRY,3.42 log2 enrichment (interaction score)
same,binding signal,PUM1 PUF domain R4-TPV,2.59 log2 enrichment (interaction score)
same,binding signal,PUM1 PUF domain R3-VWG,4.18 log2 enrichment (interaction score)
same,binding signal,PUM1 PUF domain R6-NRS,3.98 log2 enrichment (interaction score)
same,binding signal,PUM1 PUF domain R5-FRK,2.17 log2 enrichment (interaction score)
same,binding signal,PUM1 PUF domain R4-RIY,7.23 log2 enrichment (interaction score)
same,binding signal,PUM1 PUF domain R4-GPY,2.92 log2 enrichment (interaction score)
GGCUAGAACUAGUGGAUCCCCCGGCGCCCGGCGGCUCGAGCCCGGGUAAGUGUCAAUAGUCUGCAUGCCGCCGGGCGCCAUGCCUGCAGGUCGACUCUAGAAAACAUG,binding signal,PUM1 PUF domain R5-GRY,0.08 log2 enrichment (interaction score)
same,binding signal,PUM1 PUF domain R5-SKC,1.38 log2 enrichment (interaction score)
same,binding signal,PUM1 PUF domain R5-FRK,3.81 log2 enrichment (interaction score)
GGCUAGAACUAGUGGAUCCCCCGGCGCCCGGCGGCUCGAGCCCGGGUAAGUGUACAUAGUCUGCAUGCCGCCGGGCGCCAUGCCUGCAGGUCGACUCUAGAAAACAUG,binding signal,PUM1 PUF domain R4-TPV,2.89 log2 enrichment (interaction score)
